Inconclusive results are not listed. Active and inactive are the calls of the source. Unless noted, the call rests on the fitted dose curve; in most records, active means well fitted curve in the direction sought with a large enough effect in the repeat runs; inconclusive means weak or mixed curves; inactive means no such curve, though single readings can be large; an effect the other way counts as inactive or inconclusive.
Experiments:
[1] = A CellTox Green Cytotoxicity Assay to monitor cytotoxicity in HEK293 cells - 32 hour (AID 1224881); further: nearly all actives have a fitted effect of over 40% in size
In short: (§1)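 Tox21 screen in HEK293: membrane-impermeant cyanine dye fluoresces on binding dead-cell DNA; compound pinned 5 h post-seeding, plates held at 37 C, signal read repeatedly through 40 h.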

[2] = A CellTox Green Cytotoxicity Assay to monitor cytotoxicity in HepG2 cells - 0 hour (AID 1224882); further: nearly all actives have a fitted effect of over 35% in size
In short: (§2)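 Measurements at 0, 8, 16, 24, 32 and 40 h of treatment captured CellTox Green fluorescence in HepG2 cells that had been co-plated with reagent and preincubated 5 h at 37 C/5% CO2.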

[3] = A CellTox Green Cytotoxicity Assay to monitor cytotoxicity in HEK293 cells - 8 hour (AID 1224884); further: nearly all actives have a fitted effect of over 35% in size
In short: as §1

[4] = qHTS RealTime-Glo MT Cell Viability Assay in HepG2 cells - 16 hour (AID 1224885); further: nearly all actives have a fitted effect of over 50% in size
In short: (§3)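 Viability was tracked continuously by NanoLuc luminescence from prosubstrate reduced by living HepG2 cells, at successive time points over 40 h of compound exposure. Cells with reagent were preincubated 5 h at 37 °C before compound addition.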

[5] = qHTS RealTime-Glo MT Cell Viability Assay in HEK293 cells - 24 hour (AID 1224886); further: top concentration of the series differs between compounds; nearly all actives have a fitted effect of over 50% in size
In short: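 Viability tracked continuously by luminescence as live cells reduce a prosubstrate for NanoLuc; HEK293 cells preincubated 5 h, compound-treated at 37 C, and read at 0, 8, 16, 24, 32 and 40 h.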

[6] = qHTS RealTime-Glo MT Cell Viability Assay in HEK293 cells - 8 hour (AID 1224887); further: top concentration of the series differs between compounds; nearly all actives have a fitted effect of over 50% in size
In short: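 HEK293 + NanoLuc + prosubstrate, 600 cells/well; 5 h, 37 C/5% CO2; compound 23 nL in DMSO by pintool; 37 C; luminescence read at 0, 8, 16, 24, 32 and 40 h time points.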

[7] = A CellTox Green Cytotoxicity Assay to monitor cytotoxicity in HEK293 cells - 16 hour (AID 1224888); further: nearly all actives have a fitted effect of over 35% in size
In short: as §1

[8] = qHTS RealTime-Glo MT Cell Viability Assay in HepG2 cells - 0 hour (AID 1224889); further: nearly all actives have a fitted effect of over 50% in size
In short: as §3

[9] = A CellTox Green Cytotoxicity Assay to monitor cytotoxicity in HepG2 cells - 8 hour (AID 1224890); further: nearly all actives have a fitted effect of over 45% in size
In short: as §2

[10] = qHTS assay to identify small molecule antagonists of the estrogen receptor alpha (ER-alpha) signaling pathway using the BG1 cell line in the presence of 0.1 nM 17-beta-estradiol - cell viability counter screen (AID 1259241); further: nearly all actives have a fitted effect of over 40% in size
In short: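 Viability in VM7Luc4E2 cells after 22 hr compound exposure under 0.1 nM 17beta-estradiol stimulation, by CellTiter-Fluor.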

[11] = qHTS assay to identify small molecule antagonists of the androgen receptor (AR) signaling pathway using the MDA cell line in the presence of 0.5 nM R1881 - cell viability counter screen (AID 1259242); further: nearly all actives have a fitted effect of over 45% in size
In short: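 Concentration-response screen of compounds for toxicity in MDA-kb2 reporter cells: 16 hr at 37C with 0.5 nM R1881, endpoint live-cell protease fluorescence measured in the reporter wells.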

[12] = target: Androgen receptor (Homo sapiens) (UniProt P10275); assay: qHTS assay to identify small molecule antagonists of the androgen receptor (AR) signaling pathway using the MDA cell line in the presence of 0.5 nM R1881 (AID 1259243); further: nearly all actives have a fitted effect of over 50% in size
In short: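 With R1881 held at 0.5 nM (final), compound effects on MMTV-luciferase expression in MDA-kb2 cells were scored by luminescence after a 16 hr, 37C incubation.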

[13] = qHTS assay to identify small molecule HDAC inhibitors (AID 1259364);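 further: wild-type HCT-116 cells with endogenous class I/II HDAC activity; top concentration of the series differs between compounds; nearly all actives have a fitted effect of over 45% in size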
In short: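 Screening used wild-type human colon HCT-116 cells incubated overnight, dosed with compounds for 2 hours, and assayed with a homogeneous luminogenic HDAC I/II reagent for 30 minutes at room temperature.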

[14] = qHTS assay to identify small molecule HDAC inhibitors - cell viability counter screen (AID 1259365)
In short: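 Cytotoxicity was gauged in wild-type HCT-116 cells after a brief 2hr treatment with DMSO-dissolved compounds at 37C and 5% CO2, using CellTiter-Glo luminescence developed for 30min at room temperature.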

[15] = qHTS assay to identify small molecule agonists of the sonic hedgehog signaling (Shh) pathway - cell viability counter screen (AID 1259366); further: nearly all actives have a fitted effect of over 50% in size
In short: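 Stable Gli1-Luc NIH/3T3 clone, 2,000 cells/well. Compound exposure 24hr at 37C. Read-out: CellTiter-Fluor fluorescence.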

[16] = qHTS assay to identify small molecule antagonists of the sonic hedgehog signaling (Shh) pathway - cell viability counter screen (AID 1259367); further: nearly all actives have a fitted effect of over 55% in size
In short: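 Cytotoxicity was assessed in parallel with Shh reporter activity by measuring live-cell protease fluorescence (CellTiter-Fluor) in NIH/3T3 cells stably carrying Gli1-Luc, treated with compound under conditioned medium stimulation for 23 hr plus 1 hr reagent incubation.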

[17] = qHTS assay to identify small molecule agonists of the sonic hedgehog signaling (Shh) pathway (AID 1259368; calls by dose curve;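 further: NIH/3T3-derived 3T3Gli1-Luc cells carrying a stable Gli1-driven firefly luciferase reporter; series mostly up to about 92 µM; nearly all actives have a fitted effect of over 15% in size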)
In short: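 Hedgehog pathway agonism scored by increased firefly luciferase luminescence in 3T3Gli1-Luc cells treated 24 hr at 37 C; detection used a 30 min room-temperature reagent incubation.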

[18] = A CellTox Green Cytotoxicity Assay to monitor cytotoxicity in HepG2 cells - 32 hour (AID 1224883); further: nearly all actives have a fitted effect of over 50% in size
In short: as §2

[19] = target: Estrogen receptor (Homo sapiens) (UniProt P03372); assay: qHTS assay to identify small molecule antagonists of the estrogen receptor alpha (ER-alpha) signaling pathway using the BG1 cell line in the presence of 0.1 nM 17-beta-estradiol (AID 1259244); further: nearly all actives have a fitted effect of over 50% in size
In short: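 Compounds were tested against 0.1 nM (final) 17beta-estradiol in VM7Luc4E2 cells, which express full-length ER-alpha and an ERE-luciferase reporter; luminescence was recorded following 22 h exposure.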

[20] = qHTS assay to identify small molecule phospholipidosis (PLD) inducers (AID 1259344; active means well fitted curve in the direction sought with a large enough effect; an effect the other way counts as inactive or inconclusive)
In short: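 Cells (HepG2, 900 per well) attach for 4 h, receive LipidTOX Red and compound together, incubate 24 h at 37 C, are fixed 30 min with paraformaldehyde/Hoechst, then imaged at one site per well.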
On the % scale 0 is the no-effect control and ±100 the full control effect.

Sequence of Androgen receptor (Homo sapiens) (P10275 whole entry, looked up): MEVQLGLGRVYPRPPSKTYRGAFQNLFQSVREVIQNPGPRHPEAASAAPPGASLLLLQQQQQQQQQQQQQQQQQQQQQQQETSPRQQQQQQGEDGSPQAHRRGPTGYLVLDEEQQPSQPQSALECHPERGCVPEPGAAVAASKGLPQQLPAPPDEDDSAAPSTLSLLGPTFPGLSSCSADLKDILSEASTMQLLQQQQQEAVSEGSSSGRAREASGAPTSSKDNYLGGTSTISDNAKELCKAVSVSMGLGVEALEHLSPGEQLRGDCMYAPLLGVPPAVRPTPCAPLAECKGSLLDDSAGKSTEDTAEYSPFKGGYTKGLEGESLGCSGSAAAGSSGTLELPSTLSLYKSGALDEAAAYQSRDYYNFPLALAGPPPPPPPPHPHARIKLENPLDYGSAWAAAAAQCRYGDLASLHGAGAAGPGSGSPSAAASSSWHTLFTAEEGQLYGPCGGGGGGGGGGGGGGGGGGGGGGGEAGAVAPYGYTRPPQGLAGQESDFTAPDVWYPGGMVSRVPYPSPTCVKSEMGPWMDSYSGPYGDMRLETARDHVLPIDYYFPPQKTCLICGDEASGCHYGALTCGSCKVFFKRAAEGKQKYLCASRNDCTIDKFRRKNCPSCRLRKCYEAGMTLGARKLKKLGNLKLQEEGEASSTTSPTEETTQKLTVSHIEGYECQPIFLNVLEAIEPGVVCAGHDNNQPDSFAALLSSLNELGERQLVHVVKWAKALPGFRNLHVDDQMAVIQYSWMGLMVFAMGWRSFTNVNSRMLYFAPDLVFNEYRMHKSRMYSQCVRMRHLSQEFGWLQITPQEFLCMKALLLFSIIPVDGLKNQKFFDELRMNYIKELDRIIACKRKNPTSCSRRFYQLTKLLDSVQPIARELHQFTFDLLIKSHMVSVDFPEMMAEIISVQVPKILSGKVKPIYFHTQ
Sequence of Estrogen receptor (Homo sapiens) (P03372 whole entry, looked up): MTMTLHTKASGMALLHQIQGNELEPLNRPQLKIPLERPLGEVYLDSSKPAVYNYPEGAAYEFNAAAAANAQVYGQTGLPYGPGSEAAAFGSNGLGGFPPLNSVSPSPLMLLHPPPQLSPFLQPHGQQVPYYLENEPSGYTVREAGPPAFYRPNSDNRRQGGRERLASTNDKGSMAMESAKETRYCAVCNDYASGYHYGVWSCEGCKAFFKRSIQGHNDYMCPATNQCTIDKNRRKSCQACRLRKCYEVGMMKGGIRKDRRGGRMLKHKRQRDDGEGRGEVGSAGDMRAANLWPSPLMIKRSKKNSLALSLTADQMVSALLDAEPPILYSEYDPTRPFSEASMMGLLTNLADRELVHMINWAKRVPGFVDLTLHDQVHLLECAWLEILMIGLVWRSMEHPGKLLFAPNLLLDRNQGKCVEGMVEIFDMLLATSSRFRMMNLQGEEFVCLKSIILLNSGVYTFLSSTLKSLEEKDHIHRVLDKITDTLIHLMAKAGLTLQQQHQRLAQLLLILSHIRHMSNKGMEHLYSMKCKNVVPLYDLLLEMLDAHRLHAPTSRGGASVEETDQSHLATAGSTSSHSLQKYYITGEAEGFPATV

Cc1coc2ccccc2c1=O
inactive: outcome [1] | Potency [2] | outcome [3] | outcome [4] | Potency [5] | Potency [6] | outcome [7] | Potency [8] | outcome [9] | outcome [10] | outcome [11] | Potency [12] | Potency [13] | outcome [14] | Potency [15] | Potency [16] | outcome [17]

FB(F)F
inactive: outcome [1] | Potency [18] | outcome [3] | outcome [4] | Potency [5] | Potency [6] | outcome [7] | Potency [8] | outcome [9] | outcome [10] | outcome [11] | outcome [19] | Potency [13] | outcome [14] | Potency [16] | outcome [17]

C[C@@H]1CCC[C@H](C)N1
inactive: outcome [1] | Potency [2] | outcome [3] | outcome [4] | Potency [5] | outcome [7] | Potency [8] | outcome [10] | outcome [11] | outcome [20] | Potency [13] | outcome [14] | Potency [16] | outcome [17]

NC(=O)Cc1cccc2ccccc12
inactive: outcome [1] | Potency [2] | outcome [3] | outcome [4] | Potency [5] | Potency [6] | outcome [7] | Potency [8] | outcome [9] | outcome [10] | outcome [11] | Potency [13] | outcome [14] | Potency [15] | Potency [16] | outcome [17]

NO
inactive: outcome [1] | Potency [2] | outcome [3] | outcome [4] | Potency [5] | Potency [6] | outcome [7] | Potency [8] | outcome [9] | outcome [10] | outcome [11] | Potency [13] | outcome [14] | Potency [15] | Potency [16] | outcome [17]

COc1ccccc1OCC1CNC(=O)O1 (configuration not stated)
inactive: outcome [1] | Potency [2] | outcome [3] | outcome [4] | Potency [5] | Potency [6] | outcome [7] | Potency [8] | outcome [9] | outcome [10] | outcome [11] | PLD induction [20] 3.13% [at 7.66 µM] | Potency [13] | outcome [14] | Potency [15] | Potency [16] | outcome [17]

NCCCC(N)(C(=O)O)C(F)F (configuration not stated)
inactive: outcome [1] | Potency [18] | outcome [3] | outcome [4] | Potency [5] | Potency [6] | outcome [7] | Potency [8] | outcome [9] | outcome [10] | outcome [11] | outcome [20] | Potency [13] | outcome [14] | Potency [15] | Potency [16] | outcome [17]

CC(=O)C1CCCCC1=O (configuration not stated)
inactive: outcome [1] | Potency [2] | outcome [3] | outcome [4] | Potency [5] | Potency [6] | outcome [7] | Potency [8] | outcome [9] | outcome [10] | outcome [11] | outcome [19] | Potency [13] | outcome [14] | Potency [15] | Potency [16] | outcome [17]

Cc1ccc(-c2ncc(Cl)cc2-c2ccc(S(C)(=O)=O)cc2)cn1
inactive: outcome [1] | Potency [18] | outcome [3] | outcome [4] | Potency [5] | Potency [6] | outcome [7] | Potency [8] | outcome [9] | outcome [10] | outcome [11] | Potency [12] | outcome [19] | outcome [20] | Potency [13] | outcome [14] | Potency [15] | Potency [16] | outcome [17]

CC1CCC(CO)CC1 (configuration not stated)
inactive: Potency [2] | Potency [18] | outcome [3] | outcome [4] | Potency [5] | Potency [6] | outcome [7] | Potency [8] | outcome [9] | outcome [10] | outcome [11] | Potency [12] | outcome [19] | Potency [13] | outcome [14] | Potency [15] | Potency [16] | outcome [17]

CCCCCCCCCCCCCCC(=O)O
inactive: Potency [2] | Potency [18] | outcome [3] | outcome [4] | Potency [5] | Potency [6] | outcome [7] | Potency [8] | outcome [9] | outcome [10] | outcome [11] | outcome [19] | Potency [13] | outcome [14] | Potency [15] | Potency [16]

O=C(O)Cc1csc(-c2ccc(Cl)cc2)n1
inactive: Potency [2] | Potency [18] | outcome [3] | outcome [4] | Potency [5] | Potency [6] | outcome [7] | Potency [8] | outcome [9] | outcome [10] | outcome [11] | Potency [12] | outcome [19] | outcome [20] | Potency [13] | outcome [14] | Potency [16] | outcome [17]

Cc1ccnc(NS(=O)(=O)c2ccc(N)cc2)n1
inactive: outcome [1] | outcome [3] | outcome [4] | Potency [5] | outcome [7] | Potency [8] | outcome [9] | outcome [10] | outcome [11] | outcome [19] | outcome [20] | Potency [13] | outcome [14] | Potency [15] | Potency [16] | outcome [17]

Cc1c(N)c(=O)n(-c2ccccc2)n1C
inactive: outcome [1] | outcome [3] | outcome [4] | Potency [6] | outcome [7] | Potency [8] | outcome [10] | outcome [11] | outcome [20] | Potency [13] | outcome [14] | Potency [15] | Potency [16] | outcome [17]

O=C(O)CNC(=O)c1ccc(CO)o1
inactive: Potency [2] | Potency [18] | outcome [3] | outcome [4] | Potency [5] | Potency [6] | outcome [7] | Potency [8] | outcome [9] | outcome [10] | outcome [11] | Potency [13] | outcome [14] | Potency [15] | Potency [16] | outcome [17]

Reference: PubChem BioAssay (Tox21)
